KB-3-1 tox: qHTS assay for MDR1-selective chemotherapeutics: Primary screen using the parental adenocarcinoma cell KB-3-1 | KB-3-1 viability, CellTiter-Glo ATP luminescence, 72 h | Potency, µM (series often up to 46.1 µM), actives largely listed as cytotoxic | 400,000 tested, 1.4% active | AID 1347075, 2019; note: % is set by controls: 0 for no effect and ±100 for the full control effect; nearly all actives have a fitted effect of over 60% in size
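Parental KB-3-1 adenocarcinoma cells in phenol-red-free DMEM with 10% FBS were pin-treated with compounds at several concentrations, incubated 72 h at 37 °C, and viability read by CellTiter-Glo luminescence; concentration-effect curves were fitted after normalization.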
MCF10A rerep: A quantitative high throughput screen for small molecules that induce DNA re-replication in MCF 10a normal breast cells; MCF 10A DNA re-replication, Hoechst nuclear intensity, 48 h; Potency, µM (highest dose often 46.1 µM), for inactives: at the highest dose activity, positive = re-replication, hits mostly activators; 350,000 tested, 2.9% active; note: % of control where 0% means no effect; nearly all actives have a fitted effect of over 50% in size
SW480 rereplic: A quantitative high throughput screen for small molecules that induce DNA re-replication in SW480 colon adenocarcinoma cells | SW480 DNA re-replication, Hoechst DNA content imaging, 48 h | Potency, µM (doses to about 46.1 µM), for inactives: at the highest dose re-replication activation, usual class: activators | 340,000 tested, 1.8% active; note: % of control where 0% means no effect; nearly all actives have a fitted effect of over 55% in size
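Quantitative HTS format with DMSO vehicle controls; 48 hr drug incubation at 37 C, then 40 min Hoechst staining and scanning imager measurement at 405 nm excitation.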
KB-V1 cytotox: qHTS assay for MDR1-selective chemotherapeutics: Primary screen using the drug-selected MDR subline cells KB-V1 | KB-V1 MDR cells viability, CellTiter-Glo, 72 h | Potency, µM (titrated, usually from 46.1 µM), hits mostly cytotoxic | 400,000 tested, 3.4% active | AID 1347076, 2019; note: % is set by controls: 0 for no effect and ±100 for the full control effect; nearly all actives have a fitted effect of over 60% in size
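KB-V1 MDR subline cells in DMEM (phenol-red free, 10% FBS) exposed to compounds in qHTS concentration series for 72 h at 37 degrees C. Viability read by CellTiter-Glo luminescence; concentration-effect curves fitted after normalization and correction.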
ELG1 DNA repair: qHTS screen for small molecules that inhibit ELG1-dependent DNA repair in human embryonic kidney (HEK293T) cells expressing luciferase-tagged ELG1; 330,000 tested, 2.3% active; Potency, µM (top dose mostly 46.1 µM), inactives show at the highest dose activity change, negative = inhibition, actives largely listed as inhibitors; HEK293T ELG1-luciferase reporter, luminescence, 16 h; DNA damage induced by 5-fluorouridine; note: % is set by controls: 0 for no effect and ±100 for the full control effect; nearly all actives have a fitted effect of over 55% in size
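5-Fluorouridine DNA damage + compound/DMSO, 2,000 cells/well, 16 h, 37 °C/5% CO2. ONE-Glo, 30 min RT, luminescence. Readout = decrease in reporter signal.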
ELG1 FLuc counter: qHTS screen for small molecules that inhibit ELG1-dependent DNA repair: Hit Confirmation in Cell-Based Luciferin Assay. Potency, µM (doses to about 46.1 µM), for the others: top-dose activity change, negative = inhibition, hits mostly inhibitors. AID 624247, 2012. 350 tested, 3% active. shares compounds with ELG1 DNA repair. cell-free firefly luciferase luminescence counter-screen, ViewLux; note: % is set by controls: 0 for no effect and ±100 for the full control effect
ELG1 Luc conf: HTS assay for small molecules that inhibit ELG1-dependent DNA repair in human embryonic kidney (HEK293T) cells expressing luciferase-tagged ELG1: Hit Confirmation; 670 tested, 68% active; shares compounds with ELG1 DNA repair; AID 624248, 2012; HEK293T ELG1-luciferase levels, luminescence; cells co-treated with 5-fluorouridine; Potency, µM (doses to about 46.1 µM), without a hit: at the top dose activity change, negative = inhibition, actives largely listed as inhibitors; note: % is set by controls: 0 for no effect and ±100 for the full control effect; nearly all actives have a fitted effect of over 55% in size
ELG1 MMS Luc: inhibits ELG1-dependent repair under MMS stimulation in HEK293T cells; shares compounds with ELG1 DNA repair; HEK293T luciferase-tagged ELG1 level, MMS stimulated; Potency, µM (top dose mostly 46.1 µM), inactives show at the top dose activity change, negative = inhibition, actives largely listed as inhibitors; 670 tested, 53% active; note: % is set by controls: 0 for no effect and ±100 for the full control effect; nearly all actives have a fitted effect of over 60% in size
ELG1 5-FU: qHTS screen for small molecules that inhibit ELG1-dependent DNA repair: Hit Confirmation with 5FU Viability | shares compounds with ELG1 DNA repair | cell viability with 5-FU, ELG1-dependent repair | Potency, µM (highest dose often 46.1 µM), for inactives: at the highest dose activity change, negative = viability loss, hits mostly cytotoxic | 670 tested, under 10 active;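 note: ELG1-luc HEK293T cells cotreated with 5-fluorouridine at 10 µM final; viability measured 16 h after compound addition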
ELG1 MMS cell: qHTS screen for small molecules that inhibit ELG1-dependent DNA repair: Hit Confirmation with MMS Viability; shares compounds with ELG1 DNA repair; Cell viability with MMS, ELG1-dependent DNA repair; Potency, µM (highest dose often 46.1 µM), for the others: at the highest dose activity change, negative = viability loss, most hits filed as cytotoxic; 670 tested, 33% active;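 note: ELG1-luc HEK293T cells co-treated with 10 µM MMS; viability read 16 h after compound addition; % is set by controls: 0 for no effect and ±100 for the full control effect; nearly all actives have a fitted effect of over 60% in size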
Cell viab unstim: qHTS screen for small molecules that inhibit ELG1-dependent DNA repair: Hit Confirmation with Unstimulated Viability Assay; cell viability counter-screen, unstimulated, luminescence; Potency, µM (series often up to 45.9 µM), inactives show at the highest dose activity change, negative = loss of viability, hits mostly cytotoxic; AID 624252, 2012; 900 tested, 8% active; shares compounds with ELG1 DNA repair;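 note: compound exposure lasted 16 hours before reading; % is set by controls: 0 for no effect and ±100 for the full control effect; nearly all actives have a fitted effect of over 55% in size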
FLuc biochem: qHTS screen for small molecules that inhibit ELG1-dependent DNA repair: Hit Confirmation in Biochemical Luciferin Assay; shares compounds with ELG1 DNA repair; purified firefly luciferase, luminescence counter-screen; Potency, µM (top dose mostly 57.5 µM), for inactives: at the top dose activity, negative = inhibition, hits mostly inhibitors; 350 tested, 10% active; AID 624253, 2012; note: % is set by controls: 0 for no effect and ±100 for the full control effect
Active calls of the source: *; i = inactive; u = inconclusive; x = no result given; ! = not active in a repeat; [ ] = another dose, or the depositor's remark. Shown are actives, neighbours in structure and some others; about 8.2% of the full set was active somewhere. Calls come from the whole dose curve; as a rule, active = well fitted curve in the direction sought with a large enough effect; inconclusive = small, poorly fitted or top-dose-only effect, or another doubt; inactive = no such curve, though single readings can be large; an effect the other way counts as inactive or inconclusive. Potency is the fitted concentration of half-maximal effect.

SMILES	KB-3-1 tox	MCF10A rerep	SW480 rereplic	KB-V1 cytotox	ELG1 DNA repair	ELG1 Luc conf	ELG1 MMS Luc	ELG1 5-FU	ELG1 MMS cell	Cell viab unstim	others
CN=C1SC(CC(=O)Nc2ccccc2F)C(=O)N1/N=C/c1ccc(O)c(OC)c1 (centres undefined)	i	u	-4.8%	i	2.91µM*	14.1µM*	11.8%	u	-0.5%	u
COCC(C)OC(=O)c1c(N)n(CC(C)C)c2nc3ccccc3nc12 (centres undefined)	i	27.0%	u	i	3.66µM*	4.99µM*	-20.5%	u	0.2%	-1.5%
O=C(O)CCC/C=C\C[C@@H]1[C@@H](/C=C/[C@@H](O)COc2cccc(C(F)(F)F)c2)[C@H](O)C[C@@H]1O	x	-2.5%	1.9%	x	x	x	x	x	x	x
CN(C)S(=O)(=O)c1cccc(CSCc2cccc(S(=O)(=O)N(C)C)c2)c1	u	15.6%	-5.9%	u	1.3µM*	u	1.12µM*	-13.0%	1.12µM*	u
CNC(=S)N(CCc1c(C)[nH]c2ccc(C)cc12)Cc1ccc(OC)c(OC)c1	i	0.7%	-6.7%	i	u	x	x	x	x	x
CC(=O)OCC1=C[C@H]2[C@@H]3C(C)(C)[C@]3(OC(C)=O)C[C@@H](C)[C@]2(O)[C@@H]2C=C(C)C(=O)[C@@]2(O)C1	x	x	x	x	x	x	x	x	x	u
CCOCCCNC(=O)C1CCN(c2cc(C)nc3c(-c4ccc(OC)c(OC)c4)c(C)nn23)CC1	i	-179.7%[0.0737 µM]	5.2%	i	2.59µM*	u	17.0%	u	0.8%	-19.3%
CCN1CCN(c2ccc(Nc3ccnc4ccccc34)cc2)CC1	u	u	14.6µM*	i	4.61µM*	u	17.7µM*	-8.1%	u	-13.2%
CCOc1cc(S(=O)(=O)NCc2ccncc2)ccc1Cl	u	11.6%	-18.5%	i	u	u	0.561µM*	-8.3%	0.706µM*	-4.4%	ELG1 FLuc counter=-1.2%;FLuc biochem=0.2%
Cn1cccc1C(=O)Nc1ccc(N2CCOCC2)cc1	i	-3.4%	-9.8%	i	u	x	x	x	x	-13.4%
CC(C)Cc1nc2oc3c(NCCCN4CCOCC4)ncnc3c2c2c1CCC2	u	28.1%	u	i	-21.4%	x	x	x	x	x
O=C(Nc1cc(Cl)ccc1N1CCOCC1)c1ccco1	i	0.5%	-6.0%	i	-2.1%	x	x	x	x	x
O=C1NC[C@H](c2ccccc2)OC(=O)[C@H](Cc2ccc(F)cc2)CC/C=C/C[C@H]1CC(=O)N(CCO)Cc1ccccc1	u	u	u	u	2.91µM*	11.2µM*	12.5µM*	u	u	-12.8%
CNC(=S)N1N=C(c2ccc(OC)cc2)CC1c1ccc(Cl)cc1Cl (centres undefined)	i	-0.6%	-8.6%	i	4.61µM*	u	-21.7%	u	-7.0%	2.6%
CC(=O)c1c(C)[nH]c(C(=O)Nc2cccc(S(=O)(=O)N3CCCC3)c2)c1C	u	u	-4.5%	i	u	x	x	x	x	u
COc1cc(C(=O)Nc2ccccc2NC(=O)c2cc(OC)c(OC)c(OC)c2)cc(OC)c1OC	i	7.3%	-18.1%	i	3.26µM*	3.15µM*	-0.2%	u	9.9%	u
Cc1ccc(C)c(NC(=O)c2cccc(Oc3ccc([N+](=O)[O-])cc3Cl)c2)c1	i	5.7%	22.0%	i	-17.3%	x	x	x	x	x
CC1(C)Cc2c(C#N)c(SCCOc3ccccc3)nc(N3CCOCC3)c2CO1	i	26.5%	-0.3%	u	2.51µM*	3.53µM*	u	u	-9.4%	u
O=C1CCC[C@@H]2Cc3nc4cc5c(cc4cc3[C@@H]3CCN1[C@H]23)OCO5	i	-3.0%	-18.6%	18.4µM*!	x	x	x	x	x	u
CCOC(=O)N1CCN(C(=O)Cn2nc(C)n3nc(-c4ccc(CC)cc4)cc3c2=O)CC1	i	5.3%	-25.7%	i	1.3%	x	x	x	x	x
COc1cccc(NC(=O)COC(=O)c2sccc2C)c1	i	-1.1%	-5.8%	i	u	x	x	x	x	-4.4%
CCCCCCC[C@@H](C/C=C/CCC(=O)N(C)C/C(=C/Cl)C/C(=C\C(=O)N1CC(OC)=CC1=O)OC)OC	i	u	u	u	u	x	x	x	x	u
CCNc1nc(NC(C)C)nc(N(C#N)C(C)C(=O)N(CC)CC)n1 (centres undefined)	i	2.7%	-12.6%	i	0.0%	x	x	x	x	x

Screening data from PubChem.
